# Reference: PubChem BioAssay (NCATS)
# Several values for one entry are separate records, joined by “and”; a condition that tells them apart may be missing. Equal values may be shown once. Inconclusive results are not listed. Entries that show only a call come without a potency. Where a structure was tested more than once in an assay, its records may differ in their call. Activity calls are given as the source filed them. Unless noted, calls follow the shape of the dose curve; as a rule, active = well fitted curve in the direction sought with a large enough effect; inconclusive = small, poorly fitted or top-dose-only effect, or another doubt; inactive = no such curve, though single readings can be large; an effect the other way counts as inactive or inconclusive.
# How the values were obtained:
# [1] = molecular target: Cytochrome P450 1A2 (Homo sapiens) (UniProt P05177); assay: p450-cyp1a2 (AID 410; calls by dose curve)
# Outline: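 O-Demethylation of luciferin 6' methyl ether by human CYP1A2 is monitored as luciferase luminescence. Substrate sits at Km (100uM); enzyme is 20nM. Values are scaled to 57 uM furafylline as maximal inhibition.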
# [2] = molecular target: Glucocorticoid receptor (Homo sapiens) (UniProt P04150); assay: GR-GFP Redistribution (AID 450;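 active = compounds whose dose series gives a full or clear partial fitted curve of increased nuclear translocation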; also: potency is read from the fitted curve at half-maximal effect); conditions: U2OS GR-GFP nuclear translocation, laser cytometry, 2 h
# [3] = molecular target: Glucocorticoid receptor (Homo sapiens) (UniProt P04150); assay: GR-EFC Redistribution (AID 451; calls by dose curve; also: potency is read from the fitted curve at half-maximal effect); conditions: CHO-K1 GR-EFC translocation, beta-gal luminescence, 2 h
# Outline: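 CHO-K1 cells stably expressing nuclear-localized β-gal enzyme acceptor and GR fused C-terminally to the enzyme donor fragment; ligand-driven nuclear translocation restores β-gal by complementation. Compounds titrated up to 46 uM final, 2 h at 37 °C; luminescence read.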
# [4] = molecular target: 3',5'-cyclic-AMP phosphodiesterase 4B (Homo sapiens) (UniProt Q07343); assay: qHTS Assay for Inhibitors of PDE-IV (AID 607; active = well fitted activation curve with a large enough effect in the main read-out, with a control signal flat, not every such curve was filed as active)
# Outline: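 Cell-based read-out of cAMP via a modified cyclic nucleotide-gated channel and membrane potential dye (535/590 nm) in HEK293 cells expressing PDE4 endogenously. Compounds tested up to 22.9 uM final; 100 uM RO 20-1724 reference.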
# [5] = molecular target: Cytochrome P450 2C9 (Homo sapiens) (UniProt P11712); assay: qHTS Assay for Inhibitors and Substrates of Cytochrome P450 2C9 (AID 883); also: potency is read from the fitted curve at half-maximal effect; nearly all actives have a fitted effect of over 60% in size
# Outline: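 A luminogenic readout tracked human CYP2C9 (10nM) converting deoxyluciferin (100uM, at KM) in 25mM KPO4 during 60 min at 37C with regenerated NADPH. Values normalized to 57uM sulphaphenazole as complete inhibition.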
# [6] = molecular target: Cytochrome P450 2C19 (Homo sapiens) (UniProt P33261); assay: qHTS Assay for Inhibitors and Substrates of Cytochrome P450 2C19 (AID 899); also: potency is read from the fitted curve at half-maximal effect; nearly all actives have a fitted effect of over 60% in size
# Outline: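 NADPH-dependent conversion of Luciferin-H EGE (10uM, at KM) by 5nM enzyme in 50mM KPO4, 60 min at 37C following 10 min compound preincubation. Stopped with luciferin detection buffer; luminescence read after 20 min.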
# [7] = qHTS Assay for Identification of Small Molecule Antagonists for Thrombopoietin (TPO) Signaling Pathway (AID 918); conditions: TPO-dependent cell signaling reporter, antagonist mode; also: potency is read from the fitted curve at half-maximal effect; nearly all actives have a fitted effect of over 60% in size
# Outline: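 Inhibitors of TPO signaling are sought by stimulating IL-3-starved murine Ba/F3 cells (human TPO receptor, Glycoprotein IIb-driven luciferase) with TPO at its EC50 of 26 pM alongside compound. After 24 hrs at 37 C, reporter luminescence is measured.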
# [8] = molecular target: Pyruvate kinase (Leishmania mexicana) (UniProt Q27686); assay: qHTS Validation Assay for Inhibitors of Leishmania Mexicana Pyruvate Kinase (AID 945)
# Outline: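 LmPYK E451W 0.2 nM; 0.5 mM PEP, 0.1 mM ADP, 7 mM MgCl2, 50 mM KCl, imidazole pH 7.2, 0.01% Tween 20, 0.05% BSA; 1 h RT; PKLight luminescence; DMSO-normalized.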
# [9] = molecular target: Pyruvate kinase PKM (Homo sapiens) (UniProt P14618); assay: qHTS Assay for Activators of Human Muscle Pyruvate Kinase (AID 954; active = well fitted curve in the direction sought with a large enough effect, not every such curve was filed as active)
# Outline: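 ATP production by PKM2 detected via luciferase luminescence after 1 h room-temperature reaction (0.1 nM enzyme, PEP at Km 0.5 mM, ADP 0.1 mM, pH 7.2 imidazole buffer). Inhibition scaled to no-enzyme control; activation referenced to 0.3 nM enzyme wells.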
# [10] = molecular target: Alpha-galactosidase (Coffea arabica) (UniProt Q42656); assay: Counterscreen for Glucocerebrosidase Inhibitors: qHTS Assay for Coffee Bean alpha-Galactosidase at pH 4.5 (AID 957)
# Outline: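 Enzyme is added first (2 nM final), then compounds titrated from 0.7 nM to 77 uM, then 80 uM 4-methylumbelliferyl alpha-D-galactopyranoside; after 20 min at room temperature a pH 10 NaOH/glycine stop precedes fluorescence reading at 365/440 nm.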
# [11] = molecular target: Alpha-galactosidase A (Homo sapiens) (UniProt P06280); assay: Counterscreen for Glucocerebrosidase Inhibitors: qHTS Assay for Human alpha-Galactosidase at pH 4.5 (AID 992)
# Outline: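 Fluorogenic 1536-well qHTS at pH 4.5 (citrate, Tween-20): 2 nM enzyme, 80 uM 4-MU-alpha-galactoside, 20 min room temperature, NaOH/glycine stop. Titration 0.7 nM to 77 uM, data normalized to no-enzyme and full-activity controls, Hill-fitted AC50.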
# [12] = molecular target: alpha-glucosidase (Oryza sativa, rice) (UniProt Q653V4); assay: Counterscreen for Glucocerebrosidase Inhibitors: qHTS Assay for Rice alpha-Glucosidase at pH 5.0 (AID 997)
# Outline: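 Endpoint fluorogenic assay at pH 5.0: compounds (0.7 nM to 77 uM) titrated against 4 nM rice enzyme and 400 uM 4-MU-alpha-glucoside for 20 min at room temperature; NaOH/glycine stop, read ex 365/em 440 nm, Hill-fitted AC50.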
# [13] = molecular target: Alpha-galactosidase (Coffea arabica) (UniProt Q42656); assay: Counterscreen for Glucocerebrosidase Inhibitors: qHTS Assay for Coffee Bean alpha-Galactosidase at pH 5.9 (AID 998)
# Outline: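 In 50 mM citric acid pH 5.9 with 0.005% Tween-20, coffee bean enzyme hydrolyses 80 uM 4-MU alpha-D-galactopyranoside over 20 min at RT. Activity is normalized to controls; AC50 comes from Hill-modelled concentration-response data.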
# [14] = molecular target: Ubiquitin carboxyl-terminal hydrolase 1 (Homo sapiens) (UniProt O94782); assay: Inhibitors of USP1/UAF1: Pilot qHTS (AID 504865);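 also: rhodamine fluorescence freed from ubiquitin-rhodamine substrate followed over time; top concentration of the series differs between compounds; nearly all actives have a fitted effect of over 35% in size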
# Outline: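 USP1/UAF1 complex (1nM) preincubated with compound 15 min at room temperature, then Ub-Rho substrate (150nM final) added. Fluorescence read kinetically at 480/540 nm, 6 reads every 60 seconds. Buffer: 50mM HEPES pH 7.8, 0.5mM EDTA, 0.1 mg/ml BSA, 1mM TCEP, 0.01% Tween-20.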
# [15] = molecular target: DNA dC->dU-editing enzyme APOBEC-3G (Homo sapiens) (UniProt Q9HC16); assay: qHTS for inhibitors of Vif-A3G interactions: Validation (AID 588379)
# Outline: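 Yellow fluorescence (Ex 488, Em 500-530) of Vif-coexpressing HeLa A3G-eYFP cells, scanned by Acumen cytometer, reports blocked A3G degradation. Cells plated at 700/well overnight at 37 deg C before compound addition, then a further overnight compound incubation at 37 deg C.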
# [16] = test system: Zika virus NS2B-NS3 protease; assay: Primary screen GU AMC qHTS for Zika virus inhibitors (AID 1347154); also: nearly all actives have a fitted effect of over 70% in size
# Outline: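 Unlinked Zika NS2B hydrophilic domain/NS3 protease domain noncovalent complex (25 nM final) in 10 mM Tris-HCl pH 8.0, 0.01% Tween 20, with AMC peptide substrate. Fluorescence (ex 340, em 450 nm) change over 15 min, room temperature; percent inhibition fitted to 4-parameter Hill equation.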
# [17] = Counterscreen qHTS for small molecule stabilizers of the endoplasmic reticulum resident proteome: GLuc-NoTag assay (AID 1508627)
# Outline: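 Secreted GLuc lacking the SERCaMP modification is measured in SH-SY5Y cells exposed to compound for 19 h and then to thapsigargin (100 nM, 4 h) to deplete ER calcium; hits retested at 11 concentrations, up to 76.6 uM.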
# [18] = Confirmatory qHTS for small molecule stabilizers of the endoplasmic reticulum resident proteome: Secreted ER Calcium Modulated Protein (SERCaMP) assay (AID 1508628); also: nearly all actives have a fitted effect of over 40% in size; also: potency is read from the fitted curve at half-maximal effect
# Outline: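 Reporter secretion upon ER calcium depletion (100 nM thapsigargin, 4 h, 37C) is measured as medium luminescence with coelenterazine, after 16 h compound pretreatment of SH-SY5Y-GLuc-SERCaMP cells; primary at three concentrations up to 38.3 uM, follow-up at 11 (up to 76.6 uM).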
# [19] = Cell Viability qHTS for small molecule stabilizers of the endoplasmic reticulum resident proteome (AID 1508629); conditions: cell viability counter-screen, 100 nM thapsigargin for final 4 h;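 also: human SH-SY5Y neuroblastoma cells carrying the GLuc-SERCaMP reporter; compound exposure about 46 h in total before the viability read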
# [20] = molecular target: Mitogen-activated protein kinase 10 (Mus musculus) (UniProt Q61831); assay: JNK3 AlphaScreen Assay (AID 530; active = well fitted curve in either direction with a large enough effect, not every such curve was filed as active;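 also: kinase came from lysate of stimulated human HepG2 cells; signal reports phosphorylation of biotinylated GST-cJun 1-79 at Ser73 with 10 µM ATP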)
# Outline: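 Phosphorylation of biotinylated GST-cJun(1-79) at Ser73 is measured by AlphaScreen proximity luminescence. Enzyme is JNK3 in HepG2 lysates activated with interleukin-1beta and tumor necrosis factor alpha; ATP is 10 uM final.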
# [21] = molecular target: Cytochrome P450 2D6 (Homo sapiens) (UniProt P10635); assay: qHTS Assay for Inhibitors and Substrates of Cytochrome P450 2D6 (AID 891); also: potency is read from the fitted curve at half-maximal effect; nearly all actives have a fitted effect of over 60% in size
# Outline: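 Luminescent read-out of luciferin formed by 5 nM human CYP2D6 demethylating 30 uM Luciferin-ME EGE (Km level) over 60 min at room temperature after NADPH regeneration addition. Data normalized to full inhibition by 1.43 uM quinidine.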
# [22] = qHTS Assay for Lipid Storage Modulators (AID 1519; calls by dose curve); conditions: Drosophila S3 cells, BODIPY lipid droplet/cell ratio, laser cytometry, cells loaded with oleic acid
# Outline: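 Cells seeded at 5,000 per well were treated with compounds over a concentration series and loaded with oleic acid (400 uM, as added). Lipid droplet fluorescence (488 nm excitation, 500-530 nm channel) was read by laser-scanning cytometry and normalized to 20 uM Triacsin C.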
# Chain of DNA dC->dU-editing enzyme APOBEC-3G (Homo sapiens) (Q9HC16 whole entry, looked up): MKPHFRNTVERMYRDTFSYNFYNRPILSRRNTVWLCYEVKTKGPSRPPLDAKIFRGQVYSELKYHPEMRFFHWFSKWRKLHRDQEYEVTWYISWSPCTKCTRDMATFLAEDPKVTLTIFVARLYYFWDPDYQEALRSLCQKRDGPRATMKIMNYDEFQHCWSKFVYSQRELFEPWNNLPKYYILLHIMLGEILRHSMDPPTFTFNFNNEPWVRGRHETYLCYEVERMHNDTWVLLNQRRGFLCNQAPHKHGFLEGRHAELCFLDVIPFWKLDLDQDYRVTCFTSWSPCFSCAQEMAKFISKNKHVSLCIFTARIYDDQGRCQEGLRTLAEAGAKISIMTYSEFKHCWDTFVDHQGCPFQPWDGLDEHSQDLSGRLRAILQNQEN
# Chain of Glucocorticoid receptor (Homo sapiens) (P04150 whole entry, looked up, the tested form may be a part): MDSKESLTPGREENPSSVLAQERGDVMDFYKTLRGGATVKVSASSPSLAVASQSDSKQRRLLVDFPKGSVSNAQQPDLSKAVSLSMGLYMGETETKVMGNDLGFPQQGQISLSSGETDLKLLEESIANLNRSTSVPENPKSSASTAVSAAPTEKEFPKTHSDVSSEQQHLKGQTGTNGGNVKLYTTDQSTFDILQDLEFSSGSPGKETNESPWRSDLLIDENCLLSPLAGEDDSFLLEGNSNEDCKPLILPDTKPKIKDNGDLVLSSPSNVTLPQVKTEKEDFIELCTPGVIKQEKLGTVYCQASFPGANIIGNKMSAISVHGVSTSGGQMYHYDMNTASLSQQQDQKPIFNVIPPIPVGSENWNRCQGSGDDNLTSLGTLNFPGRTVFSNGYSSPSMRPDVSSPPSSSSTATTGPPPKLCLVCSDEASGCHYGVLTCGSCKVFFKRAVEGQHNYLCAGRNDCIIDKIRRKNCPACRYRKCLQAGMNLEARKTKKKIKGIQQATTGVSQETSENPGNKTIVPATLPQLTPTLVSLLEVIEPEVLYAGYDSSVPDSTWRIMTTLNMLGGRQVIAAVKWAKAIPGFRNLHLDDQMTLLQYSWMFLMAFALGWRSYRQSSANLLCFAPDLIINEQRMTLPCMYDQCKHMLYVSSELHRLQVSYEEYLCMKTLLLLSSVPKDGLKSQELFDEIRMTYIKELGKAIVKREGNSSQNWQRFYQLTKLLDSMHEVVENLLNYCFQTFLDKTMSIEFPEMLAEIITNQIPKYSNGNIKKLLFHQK
# Chain of Cytochrome P450 2C19 (Homo sapiens) (P33261 whole entry, looked up): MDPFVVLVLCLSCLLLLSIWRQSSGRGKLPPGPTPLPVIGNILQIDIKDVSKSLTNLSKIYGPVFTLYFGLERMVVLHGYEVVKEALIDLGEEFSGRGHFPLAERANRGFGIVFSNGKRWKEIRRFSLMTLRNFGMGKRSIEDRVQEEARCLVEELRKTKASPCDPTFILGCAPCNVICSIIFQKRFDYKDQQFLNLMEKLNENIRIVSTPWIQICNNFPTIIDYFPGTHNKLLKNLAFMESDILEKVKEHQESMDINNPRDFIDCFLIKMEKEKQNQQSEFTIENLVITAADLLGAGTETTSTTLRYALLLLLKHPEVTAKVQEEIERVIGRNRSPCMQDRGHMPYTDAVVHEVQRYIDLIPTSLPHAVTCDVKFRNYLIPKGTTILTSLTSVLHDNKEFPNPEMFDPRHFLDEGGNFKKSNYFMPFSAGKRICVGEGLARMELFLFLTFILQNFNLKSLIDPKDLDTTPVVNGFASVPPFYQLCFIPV
# Chain of Alpha-galactosidase (Coffea arabica) (Q42656 whole entry, looked up): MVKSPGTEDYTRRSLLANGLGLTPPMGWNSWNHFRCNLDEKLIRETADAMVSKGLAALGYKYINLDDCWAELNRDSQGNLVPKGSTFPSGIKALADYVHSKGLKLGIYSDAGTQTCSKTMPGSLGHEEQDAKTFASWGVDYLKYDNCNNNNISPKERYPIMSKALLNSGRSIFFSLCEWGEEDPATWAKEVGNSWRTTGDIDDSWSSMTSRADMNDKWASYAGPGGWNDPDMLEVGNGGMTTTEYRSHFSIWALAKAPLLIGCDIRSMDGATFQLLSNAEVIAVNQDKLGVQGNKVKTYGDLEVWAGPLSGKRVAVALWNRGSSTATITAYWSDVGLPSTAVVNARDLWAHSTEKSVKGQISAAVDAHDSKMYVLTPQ
# Chain of Cytochrome P450 2C9 (Homo sapiens) (P11712 whole entry, looked up): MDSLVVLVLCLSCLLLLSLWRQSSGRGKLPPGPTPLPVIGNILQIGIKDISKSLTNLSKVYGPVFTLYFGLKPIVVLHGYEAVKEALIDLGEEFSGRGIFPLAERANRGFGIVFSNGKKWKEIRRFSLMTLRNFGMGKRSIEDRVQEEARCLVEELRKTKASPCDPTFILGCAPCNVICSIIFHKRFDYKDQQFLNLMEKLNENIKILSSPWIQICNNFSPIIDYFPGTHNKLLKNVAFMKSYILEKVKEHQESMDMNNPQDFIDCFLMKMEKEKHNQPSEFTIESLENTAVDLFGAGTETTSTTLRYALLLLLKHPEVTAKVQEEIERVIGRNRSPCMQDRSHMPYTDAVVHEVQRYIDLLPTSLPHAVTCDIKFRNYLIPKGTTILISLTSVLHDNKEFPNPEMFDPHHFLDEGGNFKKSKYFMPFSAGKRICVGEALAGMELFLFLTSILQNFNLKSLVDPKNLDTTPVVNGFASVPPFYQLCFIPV
# Chain of Ubiquitin carboxyl-terminal hydrolase 1 (Homo sapiens) (O94782 whole entry, looked up): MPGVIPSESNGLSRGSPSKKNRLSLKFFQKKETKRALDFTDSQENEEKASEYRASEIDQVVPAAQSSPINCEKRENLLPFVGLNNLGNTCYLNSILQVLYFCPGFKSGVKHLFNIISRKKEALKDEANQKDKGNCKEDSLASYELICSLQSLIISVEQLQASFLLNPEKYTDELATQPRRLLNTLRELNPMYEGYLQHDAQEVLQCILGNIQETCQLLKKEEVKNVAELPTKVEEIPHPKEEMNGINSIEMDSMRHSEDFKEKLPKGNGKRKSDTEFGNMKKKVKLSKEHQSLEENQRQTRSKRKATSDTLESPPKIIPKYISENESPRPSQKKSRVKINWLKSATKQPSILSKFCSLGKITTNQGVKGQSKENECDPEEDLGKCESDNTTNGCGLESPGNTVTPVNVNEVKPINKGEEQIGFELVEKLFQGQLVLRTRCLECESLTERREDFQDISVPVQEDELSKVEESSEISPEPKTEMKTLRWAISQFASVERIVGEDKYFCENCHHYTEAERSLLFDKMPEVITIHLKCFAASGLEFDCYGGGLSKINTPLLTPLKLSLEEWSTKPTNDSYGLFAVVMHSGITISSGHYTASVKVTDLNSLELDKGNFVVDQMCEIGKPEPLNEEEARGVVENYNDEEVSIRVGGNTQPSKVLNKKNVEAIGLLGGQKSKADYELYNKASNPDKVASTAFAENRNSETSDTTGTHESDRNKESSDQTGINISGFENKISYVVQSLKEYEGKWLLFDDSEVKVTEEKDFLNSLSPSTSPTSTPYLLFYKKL
# Chain of Pyruvate kinase (Leishmania mexicana) (Q27686 2-499 E452W): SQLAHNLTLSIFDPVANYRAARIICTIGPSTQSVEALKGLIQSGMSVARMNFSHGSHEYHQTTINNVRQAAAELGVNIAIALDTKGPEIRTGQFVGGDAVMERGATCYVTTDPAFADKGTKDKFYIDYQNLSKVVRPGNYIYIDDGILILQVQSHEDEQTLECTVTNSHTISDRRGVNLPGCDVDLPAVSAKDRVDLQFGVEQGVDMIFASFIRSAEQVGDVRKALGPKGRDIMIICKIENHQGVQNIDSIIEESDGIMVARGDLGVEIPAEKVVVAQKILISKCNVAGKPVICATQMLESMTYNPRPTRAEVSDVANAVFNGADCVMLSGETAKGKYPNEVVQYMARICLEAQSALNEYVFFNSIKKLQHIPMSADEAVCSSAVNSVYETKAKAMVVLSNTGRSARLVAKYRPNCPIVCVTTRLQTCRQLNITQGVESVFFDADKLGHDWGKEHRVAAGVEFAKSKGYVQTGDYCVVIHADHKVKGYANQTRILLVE
# Chain of Alpha-galactosidase A (Homo sapiens) (P06280 whole entry, looked up): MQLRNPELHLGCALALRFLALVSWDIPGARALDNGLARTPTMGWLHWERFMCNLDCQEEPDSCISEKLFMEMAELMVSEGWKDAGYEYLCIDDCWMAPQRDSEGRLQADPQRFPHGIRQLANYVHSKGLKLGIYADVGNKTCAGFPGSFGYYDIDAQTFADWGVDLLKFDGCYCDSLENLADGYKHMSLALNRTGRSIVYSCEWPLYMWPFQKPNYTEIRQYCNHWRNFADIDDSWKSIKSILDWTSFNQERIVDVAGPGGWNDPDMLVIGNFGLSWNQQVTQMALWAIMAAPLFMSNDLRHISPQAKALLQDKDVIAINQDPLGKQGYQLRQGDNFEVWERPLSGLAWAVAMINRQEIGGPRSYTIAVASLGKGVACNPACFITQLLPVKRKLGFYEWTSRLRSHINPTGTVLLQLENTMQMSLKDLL
# Chain of Cytochrome P450 1A2 (Homo sapiens) (P05177 whole entry, looked up): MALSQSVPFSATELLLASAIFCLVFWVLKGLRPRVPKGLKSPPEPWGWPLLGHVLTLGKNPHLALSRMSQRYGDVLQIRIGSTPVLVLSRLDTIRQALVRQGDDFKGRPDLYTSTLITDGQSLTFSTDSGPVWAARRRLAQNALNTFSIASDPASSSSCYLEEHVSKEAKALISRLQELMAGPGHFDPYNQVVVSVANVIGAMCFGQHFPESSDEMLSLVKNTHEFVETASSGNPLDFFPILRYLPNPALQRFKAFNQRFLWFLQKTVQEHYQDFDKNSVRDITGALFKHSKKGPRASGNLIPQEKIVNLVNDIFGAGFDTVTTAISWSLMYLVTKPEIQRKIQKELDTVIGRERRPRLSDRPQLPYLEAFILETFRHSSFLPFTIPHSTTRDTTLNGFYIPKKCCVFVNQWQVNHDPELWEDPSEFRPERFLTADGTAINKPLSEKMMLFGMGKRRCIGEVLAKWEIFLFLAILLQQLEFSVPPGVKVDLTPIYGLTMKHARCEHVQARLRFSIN
smiles,measurement,setting,value
CC(C)[C@@]1(NC(=O)[C@@H]2C[C@H]3c4cccc5[nH]cc(c45)C[C@@H]3N(C)C2)O[C@@]2(O)[C@H]3CCCN3C(=O)[C@H](Cc3ccccc3)N2C1=O,Potency,[1],inactive
same,Potency,[2],> 46 µM (inactive)
same,Potency,[3],> 46 µM (inactive)
same,Potency,[4],inactive
same,Potency,[5],2.51 µM (active) and 6.31 µM (active)
same,Potency,[6],3.98 µM (active) and 5.01 µM (active)
same,Potency,[7],10 µM (active)
same,outcome,[8],inactive
same,outcome,[9],inactive
same,outcome,[10],inactive
same,outcome,[11],inactive
same,outcome,[12],inactive
same,outcome,[13],inactive
same,Potency,[14],inactive
same,Potency,[15],inactive
same,Potency,[16],inactive
same,Potency,[17],inactive
same,Potency,[18],35.5 µM (active) and inactive
same,max response,[19],-30.4% (inactive)
CC[C@H](Oc1ccc(Cl)cc1)C(=O)OC1C[C@H]2CC[C@@H](C1)N2C (stereo partly specified),Potency,[2],> 46 µM (inactive)
same,outcome,[20],inactive
same,Potency,[21],0.0063 µM (active)
same,Potency,[6],15.8 nM (active)
same,"activity change, negative = inhibition",[22]; at 57.5 µM (top of the series),-0.561% (inactive)
same,max response,[22]; measured here: cell count channel max response,16.1%
same,max response,[22]; measured here: lipid channel max response,28.8%
same,Potency,[14],inactive
same,Potency,[15],inactive
same,Potency,[16],inactive
same,Potency,[17],inactive
same,max response,[19],3.6% (inactive)
